FEN1 inh-1 = qHTS Assay for the Inhibitors of Human Flap endonuclease 1 (FEN1); Recombinant FEN1 flap cleavage, fluorescence, 15 min; Potency, µM (series often up to 114 µM), actives largely listed as inhibitors; 0.35% of 390,000 active; further: nearly all actives have a fitted effect of over 65% in size
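Reaction started by adding substrate (50 nM final) to 10 nM enzyme after 15 min room-temperature compound preincubation. Reads at 0 and 15 min, with data normalized and fitted to a four-parameter Hill equation.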
POLB inh = qHTS Assay for Inhibitors of DNA Polymerase Beta; Pol beta primer extension/strand displacement, fluorescence kinetic; Potency, µM (doses to about 114 µM), usual class: inhibitors; P06746; 1.3% of 340,000 active
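Values derive from four-parameter Hill fits of normalized kinetic data: reads at 0 and 10 min following addition of 50 nM substrate to 10 nM Pol beta preincubated 15 min with compound.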
Pol kappa inh-1 = qHTS for Inhibitors of Polymerase Kappa | Potency, µM (highest dose often 107 µM), usual class: inhibitors | AID 588579, 2011 | purified Pol kappa, fluorescent DNA synthesis assay, 10 min | 0.53% of 400,000 active
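First, compounds were pin-transferred onto 10 nM Pol kappa. After 15 min at room temperature, substrate was added to 50 nM final. Fluorescence was then measured kinetically at 0 and 10 min.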
Pol iota inh = qHTS for Inhibitors of Polymerase Iota; Pol iota fluorescent replication assay, 10 min; AID 588590, 2011; DNA polymerase iota (Homo sapiens), Q9UNA4; Potency, µM (highest dose often 115 µM), hits mostly inhibitors; 1% of 390,000 active
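Pol iota at 10 nM preincubated 15 min with compounds at room temperature; reaction started with fluorescent substrate, 50 nM final. Fluorescence read kinetically at 0 and 10 min; buffer-only wells as negative control.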
WRN helicase inh-1 = qHTS for Inhibitors of WRN Helicase; WRN helicase unwinding, fluorescent forked duplex, kinetic; Potency, µM (series often up to 114 µM), usual class: inhibitors; 0.46% of 360,000 active; further: nearly all actives have a fitted effect of over 55% in size
Target sequence (Q14191 whole entry, looked up): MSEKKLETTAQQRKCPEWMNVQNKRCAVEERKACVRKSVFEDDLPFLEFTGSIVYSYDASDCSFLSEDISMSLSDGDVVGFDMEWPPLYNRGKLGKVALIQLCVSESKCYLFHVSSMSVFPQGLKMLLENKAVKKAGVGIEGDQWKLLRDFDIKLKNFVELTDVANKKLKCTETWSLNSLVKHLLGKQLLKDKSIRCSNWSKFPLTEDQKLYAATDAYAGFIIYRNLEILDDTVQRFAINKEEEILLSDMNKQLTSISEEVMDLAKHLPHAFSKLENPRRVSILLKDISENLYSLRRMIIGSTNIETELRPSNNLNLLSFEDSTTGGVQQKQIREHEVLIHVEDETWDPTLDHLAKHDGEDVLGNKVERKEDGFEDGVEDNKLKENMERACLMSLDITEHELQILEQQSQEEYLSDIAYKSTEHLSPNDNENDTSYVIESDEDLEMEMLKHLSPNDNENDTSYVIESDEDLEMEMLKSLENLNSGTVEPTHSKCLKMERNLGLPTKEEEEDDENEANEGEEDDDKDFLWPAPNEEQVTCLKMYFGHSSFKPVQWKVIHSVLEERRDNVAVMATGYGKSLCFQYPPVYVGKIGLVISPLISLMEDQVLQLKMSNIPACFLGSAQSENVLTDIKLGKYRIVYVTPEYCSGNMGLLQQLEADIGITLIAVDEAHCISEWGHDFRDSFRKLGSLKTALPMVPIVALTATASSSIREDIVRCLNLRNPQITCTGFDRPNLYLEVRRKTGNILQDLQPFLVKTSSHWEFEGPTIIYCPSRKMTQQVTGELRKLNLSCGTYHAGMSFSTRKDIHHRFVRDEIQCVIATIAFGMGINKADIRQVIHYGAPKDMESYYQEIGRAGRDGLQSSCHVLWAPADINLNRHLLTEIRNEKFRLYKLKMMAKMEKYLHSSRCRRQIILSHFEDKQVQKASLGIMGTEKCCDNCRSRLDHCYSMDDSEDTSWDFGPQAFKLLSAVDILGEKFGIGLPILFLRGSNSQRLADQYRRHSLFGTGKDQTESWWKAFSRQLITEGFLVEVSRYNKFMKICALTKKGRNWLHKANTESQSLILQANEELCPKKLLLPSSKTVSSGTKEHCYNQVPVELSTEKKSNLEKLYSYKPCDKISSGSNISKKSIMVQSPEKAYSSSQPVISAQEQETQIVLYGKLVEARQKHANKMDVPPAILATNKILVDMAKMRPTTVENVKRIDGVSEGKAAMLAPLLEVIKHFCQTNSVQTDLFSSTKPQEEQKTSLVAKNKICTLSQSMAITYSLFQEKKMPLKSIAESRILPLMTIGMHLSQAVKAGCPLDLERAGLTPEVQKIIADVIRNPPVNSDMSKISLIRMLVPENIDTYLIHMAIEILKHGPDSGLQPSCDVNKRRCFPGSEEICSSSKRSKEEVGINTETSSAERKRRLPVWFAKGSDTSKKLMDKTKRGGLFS
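Kinetic fluorescence helicase assay: unwinding of a quenched forked DNA duplex (100 nM final) with 2 mM ATP final raises red fluorescence (525/598 nm). Compounds sat 15 min at room temperature with 20 nM WRN beforehand.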
Pol eta inh-1 = qHTS for Inhibitors of Polymerase Eta. Potency, µM (highest dose often 114 µM), hits mostly inhibitors. 1.2% of 390,000 active. AID 588591, 2011. recombinant Pol eta, fluorescent DNA replication assay. DNA polymerase eta (Homo sapiens), Q9Y253
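Fluorescent replication assay: 50 nM final substrate added after a 15 min room-temperature compound preincubation with 10 nM enzyme. Signal taken at 0 min and again at 10 min.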
TbPGK inh = qHTS for inhibitors of Phosphogylcerate Kinase: Hit Validation Screen; TbPGK coupled GAPDH assay, Kinase-Glo luminescence; 79% of 500 active; Potency, µM (highest dose often 57.5 µM), usual class: inhibitors; shares compounds with Pol kappa inh-1; further: nearly all actives have a fitted effect of over 65% in size
Pol iota confirm = qHTS for Inhibitors of Polymerase Iota: Confirmatory Assay for Cherry-picked Compounds. shares compounds with Pol kappa inh-1. Pol iota primer extension, TAMRA/BHQ fluorescence. Potency, µM, actives largely listed as inhibitors. 77% of 1,500 active. AID 720496, 2013
Pol kappa inh-2 = qHTS for Inhibitors of Polymerase Kappa: Confirmatory Assay for Cherry-picked Compounds; Potency, µM, usual class: inhibitors; shares compounds with Pol eta inh-1; purified Pol-kappa, fluorescent strand-displacement substrate; 76% of 920 active
Pol eta inh-2 = qHTS for Inhibitors of Polymerase Eta: Confirmatory Assay for Cherry-picked Compounds. Potency, µM, most hits filed as inhibitors. Pol eta primer extension, TAMRA/BHQ fluorescence, 10 min. shares compounds with Pol eta inh-1. 64% of 2,600 active
FEN1 inh-2 = qHTS Assay for the Inhibitors of FEN1: Confirmatory Assay for Cherry-picked Compounds; 79% of 880 active; FEN1 flap cleavage, TAMRA/BHQ2 fluorogenic DNA substrate; Potency, µM, most hits filed as inhibitors; shares compounds with FEN1 inh-1; AID 720498, 2013; further: nearly all actives have a fitted effect of over 60% in size
WRN helicase inh-2 = qHTS for Inhibitors of WRN Helicase: Confirmatory Assay for Cherry-picked Compounds | 63% of 610 active | WRN helicase DNA unwinding, fluorescence kinetic | Potency, µM (top dose mostly 57.1 µM), hits mostly inhibitors | AID 720497, 2013 | shares compounds with WRN helicase inh-1; further: nearly all actives have a fitted effect of over 65% in size
TO DNA binding = qHTS for Inhibitors of WRN Helicase: Thiazole Orange DNA Binding Counterscreen; shares compounds with WRN helicase inh-1; thiazole orange DNA binding displacement, fluorescence; Potency, µM (series often up to 57.1 µM), hits mostly inhibitors; 10% of 610 active; AID 720499, 2013;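 further: drop in dye fluorescence marks compound binding to DNA; nearly all actives have a fitted effect of over 60% in size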
BLM counter = qHTS for Inhibitors of WRN Helicase: BLM Helicase Counterscreen for WRN Inhibitors | shares compounds with WRN helicase inh-1 | Potency, µM (titrated, usually from 57.1 µM), usual class: inhibitors | 60% of 610 active | Recombinant BLM helicase DNA unwinding, red fluorescence; further: nearly all actives have a fitted effect of over 60% in size
A number is an active result; . = inactive; ? = inconclusive; / = no result given; [ ] = dose if it differs, or a comment. Rows were chosen to be rich in hits. Some 2.4% of all compounds tested hit in one or more screens of this group. The call rests on the fitted dose curve; in most records, active means well fitted curve in the direction sought with a large enough effect; inconclusive means small, poorly fitted or top-dose-only effect, or another doubt; inactive means no such curve, though single readings can be large; an effect the other way counts as inactive or inconclusive.

SMILES	FEN1 inh-1	POLB inh	Pol kappa inh-1	Pol iota inh	WRN helicase inh-1	Pol eta inh-1	Pol kappa inh-2	Pol eta inh-2	others
Cc1ccc(-n2ncc(C(=O)NCc3ccco3)c2C2CCN(C(=O)OC(C)(C)C)CC2)cc1	.	.	.	.	/	.	/	/
O=C(O)c1cccc(-n2cccc2/C=C/[N+](=O)[O-])c1	?	3.55µM	14.1µM	?	20µM	2.82µM	/	5.36	TbPGK inh=20.6µM;Pol iota confirm=15;FEN1 inh-2=42.6;WRN helicase inh-2=17.1µM;TO DNA binding=.;BLM counter=19.2µM
CCOc1ccc(S(=O)(=O)N(C)c2ccc(OCC(=O)Nc3nccs3)cc2)cc1	.	.	.	.	.	.	/	/
O=C(O)COc1ccccc1C=NNc1ccc([N+](=O)[O-])cc1S(=O)(=O)Nc1ccc(Cl)cc1	.	/	.	?	?	22.4µM	?	47.8	Pol iota confirm=84.4;FEN1 inh-2=75.7
COCCCNC(=O)/C(C#N)=C/c1ccc(OCC(=O)O)c(OC)c1	?	3.5µM	22µM	10µM	?	2.5µM	/	27	Pol iota confirm=19;WRN helicase inh-2=19µM;TO DNA binding=?;BLM counter=5.4µM
O=C(COc1ccccc1C(=O)N/N=C\c1ccc(O)c(O)c1)N/N=C/c1ccc(O)c(O)c1	1.6µM	0.28µM	0.71µM	.	0.27µM	.	/	0.34	TbPGK inh=0.29µM;Pol iota confirm=0.42;FEN1 inh-2=17;WRN helicase inh-2=0.27µM;TO DNA binding=19µM;BLM counter=0.12µM
NC1=NC(=O)/C(=C/c2ccc(-c3ccc(S(N)(=O)=O)cc3)o2)S1	?	?	79µM	45µM	35µM	22µM	21	54	Pol iota confirm=34;WRN helicase inh-2=19µM;TO DNA binding=.;BLM counter=11µM
O=C1CS/C(=N\N=C\c2ccco2)N1c1ccccc1	.	?	?	?	.[11.6 µM]	?	?	?
CCOc1ccc(-c2nc(SCC(=O)Nc3ccc(C)c(C)c3)n3[nH]c(=O)cc3n2)cc1	?	3.2µM	.	?	/	50µM	/	85	TbPGK inh=16µM;Pol iota confirm=27;WRN helicase inh-2=15µM;TO DNA binding=.;BLM counter=3µM
COc1ccc(C2NC(=O)N(C)C3=C2C(=O)N(c2cccc(Cl)c2)C3)cc1 (centres undefined)	.	.	.	.	/	.	/	/
CCN(CC)CCCNc1nc2ccccc2c2[nH]c3ccc(OC)cc3c12	3.5µM	/	18µM	18µM	25µM	10µM	3.4	30	Pol iota confirm=3;FEN1 inh-2=2.7;WRN helicase inh-2=6.8µM;TO DNA binding=?;BLM counter=?
COc1ccc2c(c1)c(=O)oc1cc(O)ccc12	.	.	.	.	.	.	/	/
COc1ccc(/C=N/NC(=O)c2cc(C34CC5CC(CC(C5)C3)C4)[nH]n2)cc1O	.	.	.	.	.	.	/	/
COc1ccc(-c2[nH]c(-c3ccc(O)cc3)nc2-c2ccccc2)cc1	.	.	.	.	/	.	/	/
Cc1ccc(SCC(CC(C)C)N2CCN(C)CCC2=O)cc1 (centres undefined)	.	/	.	.	/	/	/	/
Cc1ccc(S(=O)(=O)N2CCN(C(=O)c3cc4c(s3)CCCC4)CC2)cc1	.	/	.	.	.	.	/	/
O=C(O)c1ccc(-n2cccc2/C=C2/SC(=O)N(CC(=O)N3CCCC3)C2=O)cc1	40µM	2µM	7.1µM	3.5µM	20µM	1.8µM	/	6.7	TbPGK inh=5.8µM;Pol iota confirm=5.3;WRN helicase inh-2=6.8µM;TO DNA binding=.;BLM counter=3µM
COCCn1c(=O)c(-c2ccc(Cl)cc2)nc2cnc(OC)nc21	/	/	.	/	/	/	/	/
O=C(CCN1C(=O)/C(=C/c2ccco2)SC1=S)Nc1ccc(C(=O)O)c(O)c1	35.5µM	?	20µM	3.98µM	44.7µM	4.47µM	16.8	?	Pol iota confirm=29.9;FEN1 inh-2=84.9;WRN helicase inh-2=17.1µM;TO DNA binding=.;BLM counter=21.5µM
N#Cc1cccc(-c2nc3cnc(N4CCOCC4)nc3n(C3CC3)c2=O)c1	/	/	.	/	/	/	/	/
O=C(O)c1ccc(-n2cccc2/C=C2/NC(=O)N(c3ccccc3)C2=O)cc1	?	?	22µM	3.2µM	35µM	2.8µM	/	5.4	TbPGK inh=5.8µM;Pol iota confirm=3.4;WRN helicase inh-2=15µM;TO DNA binding=.;BLM counter=7.6µM
CCCCOC(=O)c1ccc(NC(=O)c2ccc3c(c2)CCN3S(C)(=O)=O)cc1	.	.	.	.	/	.	/	/
COc1ccc(OC)c(CCNC(=O)Cn2nc(C)n3c(cc4sccc43)c2=O)c1	.	.	.	.	/	.	/	/
O=C(CCN1C(=O)/C(=C/C=C/c2ccccc2)SC1=S)Nc1cccnc1	.	.	.	?	?	5µM	/	/	Pol iota confirm=9.5;WRN helicase inh-2=?;TO DNA binding=.;BLM counter=?
Cc1cc(C)c2nc(N3CCCC(C(=O)NCc4cccc(Cl)c4)C3)sc2c1 (centres undefined)	.	.	.	.	/	.	/	/
O=C(N/N=C/c1cc(Cl)cc([N+](=O)[O-])c1O)c1ccccc1NS(=O)(=O)c1cccs1	.	.	.	?	.[11.6 µM]	?	/	?

Screens as filed in PubChem BioAssay.
